PDI inh – inhibitors of human PDI, primary screen, biochemical, turbidity, single point, plate reader. Protein disulfide-isomerase (Homo sapiens), P07237. PDI insulin aggregation turbidity, A650, 90 min. inhibition, % at 10 µM. hit rate 0.052% among 350,000. AID 588391, 2011;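 active = mean inhibition across replicates of 30% or more, whatever share of single replicates reach that level; inconclusive = mean inhibition below 30% while every single replicate reaches 30%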
ARNT TACC3 PPI – disruptors of ARNT/TACC3 protein interaction, primary screen, biochemical, AlphaScreen, single concentration; Transforming acidic coiled-coil-containing protein 3 (Homo sapiens), Q9Y6A5; AlphaScreen His-ARNT PAS-B/GST-TACC3 binding, luminescence; TACC3 fragment carries E629A point mutation; inhibition, % at 9.99 µM; hit rate 0.66% among 390,000; AID 623870, 2012;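 active = mean inhibition of replicates at least 50% and at least half of replicates each reaching 50%; inconclusive = half or more replicates reach 50% but mean below 50%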
ERp5 inh – inhibitors of ERp5-driven insulin aggregation, primary screen, biochemical, turbidity, absorbance 650 nm, single point; Protein disulfide-isomerase A6 (Homo sapiens), Q15084; 90 min; inhibition, % at 9.99 µM; hit rate 0.05% among 350,000; AID 651711, 2012;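 active = mean replicate inhibition above about 25%, with every replicate also reaching it, limit read from the data, passing the limit was not always enough; inconclusive = only one of those two criteria met; inactive = neither criterion met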
PglD inh – C. jejuni PglD acetyltransferase inhibitors, primary screen, biochemical, DTNB colorimetric, single point; UDP-N-acetylbacillosamine N-acetyltransferase PglD (Campylobacter jejuni); purified PglD enzyme, DTNB colorimetric CoA detection; inhibition, % at 12.5 µM; hit rate 0.098% among 360,000; AID 602405, 2012; in the data active = inhibition above about 16%, passing the limit was not always enough; inconclusive = no clear call, values can overlap the other calls
ALR inh – inhibitors of human ALR sulfhydryl oxidase, primary screen, biochemical, H2O2 detection, HRP-luminol luminescence, single point; FAD-linked sulfhydryl oxidase ALR (Homo sapiens), P55789; purified ALR, DTT oxidation; inhibition, % (test concentration not listed); hit rate 3.8% among 290,000;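 active = mean replicate inhibition above about 79%, with every replicate also reaching it, limit read from the data; inconclusive = only one of the two criteria met; inactive = mean below limit and not every replicate reaching it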
NRP1-CendR mod – modulators of CendR peptide binding to NRP-1, primary screen, biochemical, fluorescence polarization, uHTS; Neuropilin-1 (Homo sapiens), O14786; FAM-RPARPAR peptide binding to NRP-1; inhibition, % at 25 µM; hit rate 0.85% among 360,000; AID 602438, 2012;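 active = inhibition or corrected inhibition above about 18%, plus a signal ratio from 0.5 to 1.5, limit read from the data, passing the limit was not always enough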
Target sequence (O14786 whole entry, looked up): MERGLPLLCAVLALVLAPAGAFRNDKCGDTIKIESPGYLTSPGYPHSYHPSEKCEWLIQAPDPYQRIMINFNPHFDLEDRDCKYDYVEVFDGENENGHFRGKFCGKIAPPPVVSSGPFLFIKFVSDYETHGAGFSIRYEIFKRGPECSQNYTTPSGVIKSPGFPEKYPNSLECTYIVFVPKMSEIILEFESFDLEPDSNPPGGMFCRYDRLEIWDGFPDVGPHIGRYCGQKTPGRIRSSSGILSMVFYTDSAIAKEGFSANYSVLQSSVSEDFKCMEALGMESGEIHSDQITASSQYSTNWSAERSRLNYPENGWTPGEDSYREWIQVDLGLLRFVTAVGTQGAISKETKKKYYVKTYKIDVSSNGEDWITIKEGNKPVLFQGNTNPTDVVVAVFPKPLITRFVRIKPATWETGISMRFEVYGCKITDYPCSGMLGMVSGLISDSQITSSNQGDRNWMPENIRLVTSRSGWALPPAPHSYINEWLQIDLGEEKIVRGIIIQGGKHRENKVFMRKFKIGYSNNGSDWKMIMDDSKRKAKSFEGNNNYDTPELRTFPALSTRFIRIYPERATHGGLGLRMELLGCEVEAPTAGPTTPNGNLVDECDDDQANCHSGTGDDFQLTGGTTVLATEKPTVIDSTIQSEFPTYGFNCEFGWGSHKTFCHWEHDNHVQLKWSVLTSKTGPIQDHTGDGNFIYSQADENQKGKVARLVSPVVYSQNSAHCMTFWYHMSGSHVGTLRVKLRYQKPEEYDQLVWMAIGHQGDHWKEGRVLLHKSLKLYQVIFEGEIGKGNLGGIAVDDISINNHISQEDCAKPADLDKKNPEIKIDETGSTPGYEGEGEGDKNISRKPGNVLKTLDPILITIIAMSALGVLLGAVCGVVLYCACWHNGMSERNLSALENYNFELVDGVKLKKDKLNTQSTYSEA
Hits are given with their value; n = inactive; u = inconclusive; x = not tested or not shown. Only a selection was taken, and hits are over-represented in it overall.

SMILES	PDI inh	ARNT TACC3 PPI	ERp5 inh	PglD inh	ALR inh	NRP1-CendR mod
COC(=O)c1ccc(CSc2nnc(CNC(=O)c3ccc(OC)cc3)o2)o1	n	n	x	n	n	n
Cn1c(=O)n(C)c2cc(S(=O)(=O)Nc3ccccc3O)ccc21	n	n	n	n	n	n
CCCCC(=O)Nc1ccc(C(N)=O)cc1	n	n	x	n	n	n
CC(C)NC(=O)N(C)C[C@@H]1OCCCC[C@H](C)Oc2ccc(NS(=O)(=O)c3cn(C)cn3)cc2C(=O)N([C@H](C)CO)C[C@@H]1C	x	n	n	n	x	x
COC(=O)c1cc(NCc2ccccc2F)ccc1N1CCOCC1	n	n	x	n	99	n
O=C(CSc1nc(O)cc(=O)n1-c1ccccc1)Nc1nc2ccccc2s1	n	n	n	n	99	n
Cc1onc(-c2c(F)cccc2Cl)c1C(=O)Nc1c(C)n(C)n(-c2ccccc2)c1=O	n	n	x	n	n	n
CCCNC(=O)[C@@H]1[C@@H](CO)[C@@H]2Cn3c(cccc3=O)[C@@H]2N1CC1CC1	x	n	n	n	x	x
Cc1ccc(C(=O)NNC(=S)NC(=O)COc2ccccc2)cc1	n	n	n	x	n	n
CCOc1cc(C2NC(=O)NC(c3ccccc3)=C2C(C)=O)ccc1OCC(N)=O (stereo unspecified)	n	n	x	x	n	47
CN(C)C(=O)C[C@@H]1CC[C@@H]2[C@H](COC[C@H](O)CN2CC2CCCCC2)O1	x	n	n	n	x	x
COCCNC(=O)C[C@H]1C[C@H]2c3cc(N(C)C)ccc3O[C@H]2[C@@H](CO)O1	x	x	n	n	x	x
Cc1ccccc1-c1ccc([C@H]2[C@H]3CN(C(=O)Nc4cccc(F)c4)CC(=O)N3[C@H]2CO)cc1	x	x	n	x	x	x
CCOC(=O)CSc1nc2sc3c(c2c(=O)n1-c1ccc(C)cc1)CCN(C)C3	n	x	n	n	99	n
O=C(NNC(=S)NC(=O)c1sc2ccccc2c1Cl)c1ccc(Cl)cc1	n	n	x	n	98.4	n
CC(=O)c1cccc(NC(=O)CSc2nc(=O)n(CCN3CCOCC3)c3c2CCCC3)c1	n	n	n	n	n	n
CCOc1ccc(S(=O)(=O)NCCC(=O)N2CCN(c3ccc(OC)cc3)CC2)cc1	n	n	n	x	76.5	n
C/C=C/c1ccc2c(c1)O[C@H](CN(C)Cc1ccccn1)[C@@H](C)CN([C@@H](C)CO)S2(=O)=O	x	n	n	n	x	x
O=C(NN1C(=O)/C(=C/c2cc([N+](=O)[O-])ccc2O)SC1=S)c1ccccc1O	x	x	x	x	81	x
O=[N+]([O-])c1ccc(O)c(/C=N/Nc2ccccc2Cl)c1	n	n	n	n	n	n
C[C@@H]1CN([C@@H](C)CO)C(=O)c2cc(NS(C)(=O)=O)ccc2O[C@@H]1CN(C)Cc1ccc(C(=O)Nc2ccccc2N)cc1	x	x	n	x	x	x
CCCCC(NC(=O)CCc1c(C)c2cc3c4c(oc3c(C)c2oc1=O)CCCC4)C(=O)O (stereo unspecified)	n	n	n	n	96	n
CCn1ncc(/C=N\NC(=O)c2ccc3c(c2)c(C)c(C)n3Cc2ccccc2)c1C	n	n	x	n	n	n
COc1cccc(/C=N/Nc2cc(Cl)nc(C)n2)c1O	n	x	n	x	n	n
O=C(N/N=C/c1cccnc1)c1cc(O)c(O)c(O)c1	n	n	n	x	97.4	n
Cc1cc2oc3cc(NCCC4CCCN4C)ccc3c(=O)c2cc1C (stereo unspecified)	n	n	n	n	90.8	n
O=C(NCc1ccc(F)cc1)c1cc(C2CCCCN2C(=O)CCCc2ccccc2)on1 (stereo unspecified)	n	x	n	n	x	49
C[C@@H]1CN([C@@H](C)CO)C(=O)c2cccc(NS(=O)(=O)c3ccc(Cl)cc3)c2O[C@H]1CN(C)Cc1ccc(Cl)c(Cl)c1	x	n	n	n	x	x
COc1cc(/C=C/C(=O)OCC(=O)NCc2ccccc2OC)ccc1O	n	x	n	x	84.0	n
CCOc1cc(/C=N/NC(=O)Nc2ccccc2)ccc1O	n	n	n	x	99	n

Bioassay records as filed in PubChem.
